Screen size: about 310,000 compounds; about 14,000 (4.5%) showed an effect of 50% or more. Effects have a minus sign here. Shown is part of a subset that was picked to be rich in strong results.
Molecular target: human ether-à-go-go-related gene (hERG) potassium channel (human, UniProt Q12809)
Experiment: primary screen, population patch clamp on CHO cells stably expressing hERG; higher = less effect of the substance
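Also: peak tail current of the secondary pulse compared with the same well before compound.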

Sequence of human ether-à-go-go-related gene (hERG) potassium channel (Q12809 whole entry, looked up): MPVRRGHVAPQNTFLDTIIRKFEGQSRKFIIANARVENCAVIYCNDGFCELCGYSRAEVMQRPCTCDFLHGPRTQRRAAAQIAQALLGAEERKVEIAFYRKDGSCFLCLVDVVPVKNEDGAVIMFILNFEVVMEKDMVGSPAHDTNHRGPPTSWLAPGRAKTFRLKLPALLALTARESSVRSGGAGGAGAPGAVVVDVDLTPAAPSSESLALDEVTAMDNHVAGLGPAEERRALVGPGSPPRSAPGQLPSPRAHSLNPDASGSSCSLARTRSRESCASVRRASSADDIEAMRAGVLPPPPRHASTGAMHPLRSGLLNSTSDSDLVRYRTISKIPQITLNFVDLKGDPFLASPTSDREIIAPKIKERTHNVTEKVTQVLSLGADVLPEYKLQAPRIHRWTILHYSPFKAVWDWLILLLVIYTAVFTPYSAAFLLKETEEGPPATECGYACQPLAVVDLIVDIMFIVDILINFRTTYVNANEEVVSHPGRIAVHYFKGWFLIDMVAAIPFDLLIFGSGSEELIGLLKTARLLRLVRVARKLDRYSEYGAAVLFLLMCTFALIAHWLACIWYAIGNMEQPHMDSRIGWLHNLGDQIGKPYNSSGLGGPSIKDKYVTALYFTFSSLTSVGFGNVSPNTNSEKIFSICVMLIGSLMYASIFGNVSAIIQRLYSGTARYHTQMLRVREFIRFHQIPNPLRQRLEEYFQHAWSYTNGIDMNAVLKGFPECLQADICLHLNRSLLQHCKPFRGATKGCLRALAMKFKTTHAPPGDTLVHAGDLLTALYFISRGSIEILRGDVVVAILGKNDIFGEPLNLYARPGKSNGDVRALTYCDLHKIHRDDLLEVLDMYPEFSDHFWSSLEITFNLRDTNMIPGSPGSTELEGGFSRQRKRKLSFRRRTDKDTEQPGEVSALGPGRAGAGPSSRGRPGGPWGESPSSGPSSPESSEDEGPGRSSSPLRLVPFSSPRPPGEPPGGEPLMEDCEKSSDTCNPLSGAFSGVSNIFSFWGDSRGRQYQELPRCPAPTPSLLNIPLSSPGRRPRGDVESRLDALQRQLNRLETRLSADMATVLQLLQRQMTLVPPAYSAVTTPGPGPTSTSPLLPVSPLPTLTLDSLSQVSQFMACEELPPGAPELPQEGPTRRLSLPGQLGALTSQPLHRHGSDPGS

Structure (SMILES)	hERG current change (%, negative = inhibition) at 10uM [%]
CC(C)c1nnc(NC(=O)CCS(=O)(=O)c2ccccc2)s1	19.5
CCn1c(COc2ccc(=O)n(-c3ccccc3)n2)nnc1SCc1ccccc1	-48.2
CC(C)CC1c2[nH]c3ccccc3c2CCN1CCCn1cccn1 (centres unmarked)	-63.1
Nc1ccc(NC(=O)c2ccccc2)c2c1C(=O)c1ccccc1C2=O	2.65
O=C(c1ccc([N+](=O)[O-])cc1)N1CCN=C1SCc1ccccc1	-72.2
CC(C)(C)c1ccc(C(=O)N2CCN(S(=O)(=O)c3ccc(Br)s3)CC2)cc1	1.21
Cc1ccccc1C(=O)Nc1ccnn1C1CCN(CC2CC=CCC2)CC1 (centres unmarked)	-72.6
COc1ccc(/C=C/C(=O)c2ccccc2O)cc1CN1CCOCC1	-17.7
O=C(NCc1ccccn1)c1ccc(OC2CCN(Cc3ccc(F)cc3F)CC2)cc1	-25.9
O=C(CCCSc1nc2ccccc2[nH]1)N1CCN(c2ccc([N+](=O)[O-])cc2)CC1	-79.9
O=C(Nc1ccc(N2CCN(C(=O)c3cccs3)CC2)cc1)c1ccc([N+](=O)[O-])o1	-25.5
COc1ccc(C(=O)NCCCSc2ccccc2)cc1F	8.32
Nc1nc(SCc2ccc(Cl)cc2)ns1	-7
Cc1ccc(C(=O)N/C(=C\c2ccco2)C(=O)N2CCOCC2)cc1C	11
CCN1C(=O)NC(=O)/C(=C/c2cc(C)n(-c3sc(C)c(C)c3C#N)c2C)C1=O	-4.66
Cc1onc(-c2ccccc2)c1C(=O)N/N=C/c1ccc(O)c([N+](=O)[O-])c1	9.34
COc1ccc(S(=O)(=O)N2Cc3ccccc3CC2C(=O)O)cc1 (centres unmarked)	-13.1
CCN1CCN(c2c(C=O)c(Cl)nc3ccc(OC)cc23)CC1	-54.5
COc1cc(C2(c3ccc(O)c(OC)c3)C(=O)N(C)c3ccc(C)cc32)ccc1O	-19
O=C(CCn1c(=O)c2ccccc2n(Cc2ccccc2)c1=O)NC1CCN(Cc2ccccc2)CC1	-42.5
O=C(CSc1nc(=O)n(CCCN2CCOCC2)c2c1CCCC2)Nc1ccc(F)c(F)c1	-58
CCN1CCN(c2nc3c(c(=O)[nH]c(=O)n3C)n2CCCc2ccccc2)CC1	-79.2
CC(C)(C)C(=O)NC(=S)NNC(=O)c1sc2ccccc2c1Cl	5.79

Structure (SMILES)	hERG current change (%, negative = inhibition) at 10uM [%]
COc1cccc(OCCNC(=O)c2cccc(OC)c2)c1	-1.4
CCCCOc1ccc(C(O)(CC)CCN2CCOCC2)cc1 (centres unmarked)	-13.4
CSc1ccc(/C=C/C(=O)N2CCCN(C)CC2)cc1.Cl	-26.6
COc1ccc(S(=O)(=O)Cc2ccc(C(=O)NC3CCC(C)CC3)o2)cc1 (centres unmarked)	-15.8
N=c1n(-c2ccccc2)c(O)cc(=O)n1-c1ccccc1	-6.28
O=C(c1ccc(-c2ccc([N+](=O)[O-])cc2)o1)N1CCCC(C(F)(F)F)C1 (centres unmarked)	-17
Cc1nnc(SCCN2CCOCC2)n1-c1cccc(Cl)c1.O=C(O)C(=O)O	-4.95
CCOP(=O)(OCC)C(NC(=O)c1cccs1)c1ccccc1 (centres unmarked)	23.5
COc1cc(Cn2c(=O)c3c(OC)c(C)cnc3n(C)c2=O)cc(OC)c1	14.1
COc1ccccc1CN1CC(C(=O)N2CCCCO2)CCC1=O (centres unmarked)	-65.7
Cc1ccc(C(=O)N/C(=C/c2ccco2)C(=O)NCc2ccco2)cc1	-12
Cc1c(CC(=O)N2CCN(C(=O)C3COc4ccccc4O3)CC2)c(=O)oc2cc(O)cc(O)c12 (centres unmarked)	24.8
Cc1ccc(-n2ncc3c2CC(C)(C)CC3NC(=O)c2ccncc2)cc1 (centres unmarked)	-72.2
CCOc1cc(C(=O)OCC(=O)N(C)c2ccccc2)cc(OCC)c1OCC	-17.6
CCOC(=O)c1nn(-c2ccc(Cl)cc2)c(C)cc1=O	-0.00902
CCn1cc(CN2CCCC(C(=O)c3ccc(-c4ccccc4)cc3)C2)cn1 (centres unmarked)	-59.1
O=C(Nc1ccc2c(c1)OCO2)C1CCCCC1	0.102
COc1ccccc1C(=O)Nc1ccc(OCC(=O)N2CCCCC2)cc1	-2.87
COC(=O)[C@@]1(Cc2ccc(OC)cc2)[C@H]2c3cc(C(=O)N4CCCC4)n(CCO)c3C[C@H]2CN1C(=O)c1ccccc1	-34.9
O=C(c1cccs1)N1CCN(S(=O)(=O)c2ccccc2)CC1	-6.98
O=C(CC1C(=O)NCCN1Cc1ccc(-c2ccccc2)cc1)NCCCn1ccnc1 (centres unmarked)	14
COc1ccc(CNC(=O)CCc2nnc3ccc(N4CCC5(CC4)OCCO5)nn23)cc1	15.1
Cc1ccc(-n2cc(CN3CCNC(=O)CC3)c(-c3cccc(C)c3)n2)cc1	-0.817

Structure (SMILES)	hERG current change (%, negative = inhibition) at 10uM [%]
O=C(CSc1nnc(CNC(=O)c2cccs2)o1)NC1CCCCC1	-24
CCCN1CCN(C(=O)c2ccc(-c3ccc([N+](=O)[O-])cc3)o2)CC1	-78.1
CC(=O)Nc1cccc(OCC(=O)NS(=O)(=O)c2ccc(C)cc2)c1	1.18
COC(=O)c1ccc(CN2CCN(CCC(C)C)C(CCO)C2)cc1 (centres unmarked)	-25.7
Cc1ccc2cc(CCNC(=O)c3cccc([N+](=O)[O-])c3)c(=O)[nH]c2c1	-20.2
O=C(/C=C/Nc1ccc(F)c(Cl)c1)c1ccco1	-0.57
CCOC(=O)CC1COCCN1C(=O)c1cc(COc2ccc(F)cc2Cl)on1 (centres unmarked)	-23.2
COc1ccccc1CN1CCC(CNS(=O)(=O)c2cc(-c3cc(C)no3)ccc2C)CC1	-61.3
CCOC(=O)C1=C[C@]2(CC)CCCN3CCc4c(n1c1ccccc41)[C@@H]32	-91.8
COc1cc([N+](=O)[O-])ccc1NC(=O)Cc1ccc(F)cc1	0.277
O=C1C(CSCc2ccccc2)NC(=S)N1c1ccccc1 (centres unmarked)	16
CN1CC(C(=O)c2ccccc2)C(C(=O)c2ccccc2)C1 (centres unmarked)	-21.4
Cc1c(CNCCC2=CCCCC2)c(C(=O)O)c(C)n1Cc1ccccc1	-13.3
O=C(CSc1ccc2c(c1)OCCO2)Nc1ccc(Cl)cn1	24.3
Cc1cc(C)c(C#N)c(SCC(=O)CC(=O)OC(C)C)n1	1.82
COc1ccc(N=CC2=C(Nc3ccc(OC)cc3)c3c(C)nn(-c4ccccn4)c3CC2)cc1	-16.4
Cc1ccc(N(C(=O)C2CCCO2)C2C=CS(=O)(=O)C2)cc1Cl (centres unmarked)	-4.44
O=C(c1ccc(-c2ccccc2)c(F)c1)C1CCCN(CCCn2cccn2)C1 (centres unmarked)	-69.6
C=CCSc1nnc(NC(=O)CSc2nc3ccccc3[nH]2)s1	9.74
CC(C)Cn1c(N)c(C(=O)COC(=O)c2c(O)c(Cl)cc(Cl)c2Cl)c(=O)n(C)c1=O	-79.8
CCOc1ccc(C(=O)NCC(=O)N2CCC(C)CC2)cc1OCC	3.68
CCOC(=O)C1(CCOc2ccccc2)CCN(CC=C(C)C)CC1	-50.2
CCN(CC)S(=O)(=O)c1ccc(-c2cn3ccc(C)cc3n2)cc1	7.52

Structure (SMILES)	hERG current change (%, negative = inhibition) at 10uM [%]
O=C(NCc1ccccc1)/C(=C/c1cccc([N+](=O)[O-])c1)NC(=O)c1ccco1	-61.2
CCOC(=O)CCCCCNC(=O)c1c(O)[nH]c(=O)[nH]c1=O	17.7
CCC(C)c1ccc(OCCN2CCCC2)cc1 (centres unmarked)	-15.4
Cc1ccc(-c2nn(-c3ccccc3)cc2C(=O)NCC2CCCO2)cc1 (centres unmarked)	-25.8
CCOC(=O)CSc1ncc(-c2ccccc2)nn1	-6.58
CNC(=O)CSc1nnnn1-c1ccc(C)cc1C	7.63
NC(=O)c1cccnc1Oc1cccc(Cl)c1	11.8
CC1CN(Cc2cn(C)nc2-c2ccc(Oc3ccccc3)cc2)CCN1C (centres unmarked)	-57.2
O=C(c1ccco1)N1CCN(Cc2nc(-c3cccs3)no2)CC1	-38.1
Cc1csc(SCC(=O)NC2CCCCC2)n1	-1.79
COc1ccccc1CCC(=O)OCC(=O)c1c(N)n(CC(C)C)c(=O)n(C)c1=O	-70.3
CCOc1ccc(/C=N/NC(=O)c2[nH]ncc2Br)c(O)c1	4.05
CCN1CCN(c2ccc(S(=O)(=O)N3CCCCC3)cc2NC(=O)COc2ccc(Cl)cc2)CC1	-15.2
COc1ccc(CN2CCSCC2)cc1C	7.71
Cc1ccc2c(c1)C(c1ccccc1)N(C(=O)c1c(F)cccc1Cl)CC(=O)N2 (centres unmarked)	-22.3
Fc1ccc(-c2csc3ncnc(N4CCN(c5ccccc5)CC4)c23)cc1	16.2
CC1CCCC(C)N1C(=O)COC(=O)C12CC3CC(CC(Cl)(C3)C1)C2 (centres unmarked)	-18.2
Cc1ccc(-n2ncc(C(=O)Nc3cc(Cl)ccc3C)c2C2CCNCC2)cc1C.Cl	-35.1
CCN1CCC(N2CCN(c3ccc(F)cc3)CC2)CC1	-5.34
O=C(COC(=O)c1cnccn1)Nc1ccc2c(c1)OCO2	7.23
